Results filed as inconclusive are left out. Active and inactive are the calls of the source. Unless noted, calls come from the whole dose curve; as a rule, active = well fitted curve in the direction sought with a large enough effect in the repeat runs; inconclusive = weak or mixed curves; inactive = no such curve, though single readings can be large; an effect the other way counts as inactive or inconclusive.
Tests used:
[1] = target: Retinoic acid receptor RXR-alpha (Homo sapiens) (UniProt P19793); assay: qHTS assay to identify small molecule agonists of the RXR signaling pathway (AID 1159527; calls by dose curve; note: nearly all actives have a fitted effect of over 35% in size)
Sequence of Retinoic acid receptor RXR-alpha (Homo sapiens) (P19793 whole entry, looked up): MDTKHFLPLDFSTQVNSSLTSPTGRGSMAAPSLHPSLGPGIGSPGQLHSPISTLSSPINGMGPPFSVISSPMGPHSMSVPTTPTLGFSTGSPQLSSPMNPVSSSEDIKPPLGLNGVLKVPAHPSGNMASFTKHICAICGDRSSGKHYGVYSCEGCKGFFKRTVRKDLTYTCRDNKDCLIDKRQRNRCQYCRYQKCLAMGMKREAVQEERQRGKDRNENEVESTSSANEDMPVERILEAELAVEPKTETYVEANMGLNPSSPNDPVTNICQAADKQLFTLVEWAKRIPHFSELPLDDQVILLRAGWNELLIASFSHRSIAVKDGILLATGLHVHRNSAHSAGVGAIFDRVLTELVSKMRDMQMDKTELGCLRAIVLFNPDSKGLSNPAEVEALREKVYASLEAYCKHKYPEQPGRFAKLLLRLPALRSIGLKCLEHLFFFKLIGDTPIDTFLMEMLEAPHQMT
Outline: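 Cells plated at 2,000/well, rested 5 hr at 37 C, pin-dosed with DMSO compound solutions, incubated 16 hr, then loaded with B/G FRET substrate for 2 hr at RT before dual-emission fluorescence reading.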

[2] = qHTS assay to identify small molecule agonists of the RXR signaling pathway - cell viability counter screen (AID 1159529);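 note: HEK 293T cells carrying an RXR-alpha UAS beta-lactamase reporter; series mostly up to about 77 µM; nearly all actives have a fitted effect of over 50% in size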
Outline: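 Steps: seed RXR-alpha-UAS-bla HEK 293T cells in assay medium containing 2% charcoal-stripped FBS; incubate 5 hr; add compounds in DMSO; incubate 16 hr at 37 C; after the bla read, add CellTiter-Glo and read luminescence at 30 min.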

[3] = qHTS assay to identify small molecule antagonists of the retinoid acid receptor (RAR) signaling pathway - cell viability counter screen (AID 1159551); note: nearly all actives have a fitted effect of over 35% in size
Outline: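 Retinol-stimulated (1 uM final) C3RL4 cells, compound 6 h, 37 C; readout CellTiter-Glo luminescence (ATP) after 30 min RT incubation.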

[4] = qHTS assay to identify small molecule antagonists of the retinoic acid receptor (RAR) signaling pathway (AID 1159552; note: nearly all actives have a fitted effect of over 50% in size)
Outline: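 Retinol at 1 uM final stimulated RARE-luciferase expression in C3RL4 cells exposed to test compounds for 6 hr at 37 C. Reduced luminescence, read 30 min after detection reagent, indicated pathway antagonism.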

[5] = qHTS assay to identify small molecule agonists of the retinoic acid receptor (RAR) signaling pathway (AID 1159553)
Outline: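 Reporter readout comes from luciferase under RARE control in C3RL4 cells; compound exposure lasts 6 hr at 37 C in 5% CO2, and luminescence is recorded following a 30 min room-temperature incubation with reagent.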

[6] = qHTS assay to identify small molecule antagonists of the estrogen related receptor (ERR) signaling pathway from Tox21 library - cell viability counter screen (AID 1224834); note: nearly all actives have a fitted effect of over 30% in size
Outline: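 After 17.5 h of compound exposure at 37 C, ERR cells are incubated with CellTiter-Fluor for 30 min and fluorescence intensity serves as the viability measure.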

[7] = target: Luciferin 4-monooxygenase (Photinus pyralis) (UniProt P08659); assay: qHTS assay to identify small molecule inhibitors of firefly luciferase (AID 1224835); note: series mostly up to about 120 µM; nearly all actives have a fitted effect of over 25% in size
Sequence of Luciferin 4-monooxygenase (Photinus pyralis) (P08659 whole entry, looked up): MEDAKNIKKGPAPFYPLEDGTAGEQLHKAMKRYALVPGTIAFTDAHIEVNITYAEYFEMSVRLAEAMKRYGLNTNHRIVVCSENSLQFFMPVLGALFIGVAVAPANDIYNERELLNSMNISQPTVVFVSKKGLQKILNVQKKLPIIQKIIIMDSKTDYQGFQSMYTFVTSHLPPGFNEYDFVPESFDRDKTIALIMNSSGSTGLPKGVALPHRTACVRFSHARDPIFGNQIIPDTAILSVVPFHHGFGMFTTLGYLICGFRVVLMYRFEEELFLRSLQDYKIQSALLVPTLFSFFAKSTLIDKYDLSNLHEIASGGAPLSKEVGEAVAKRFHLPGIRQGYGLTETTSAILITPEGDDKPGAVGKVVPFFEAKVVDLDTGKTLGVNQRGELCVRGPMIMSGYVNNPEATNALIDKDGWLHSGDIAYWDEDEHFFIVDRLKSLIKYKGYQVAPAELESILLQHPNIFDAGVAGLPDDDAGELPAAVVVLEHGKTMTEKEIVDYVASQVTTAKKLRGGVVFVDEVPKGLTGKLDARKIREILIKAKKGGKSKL
Outline: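 Quantitative HTS format; KM concentrations of both substrates. Purified P. pyralis FLuc activity quantified from luminescence images.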

[8] = qHTS assay to identify small molecule agonists of the constitutive androstane receptor (CAR) signaling pathway - cell viability counter screen (AID 1224836); note: series mostly up to about 92 µM; nearly all actives have a fitted effect of over 45% in size
Outline: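 Cells were seeded and incubated 4 hrs. Compounds were added across 15 concentrations together with PK11195 at 0.75 uM final. Plates were incubated 23 hrs at 37 C. CellTiter-Fluor was added and fluorescence measured.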

[9] = qHTS assay to identify small molecule antagonists of the constitutive androstane receptor (CAR) signaling pathway - cell viability counter screen (AID 1224837); note: series mostly up to about 92 µM; nearly all actives have a fitted effect of over 45% in size
Outline: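 Counter screen run in HepG2-CYP2B6-hCAR cells: 4 hr settle, compound titration (15 concentrations) with 50 nM CITCO, 23 hr at 37 C/5% CO2, CellTiter-Fluor fluorescence.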

[10] = target: Nuclear receptor subfamily 1 group I member 3 (Homo sapiens) (UniProt Q14994); assay: qHTS assay to identify small molecule antagonists of the constitutive androstane receptor (CAR) signaling pathway (AID 1224838);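 note: HepG2 cells stably expressing hCAR with CYP2B6 luciferase reporter stimulated by CITCO; nearly all actives have a fitted effect of over 40% in size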
Sequence of Nuclear receptor subfamily 1 group I member 3 (Homo sapiens) (Q14994 whole entry, looked up): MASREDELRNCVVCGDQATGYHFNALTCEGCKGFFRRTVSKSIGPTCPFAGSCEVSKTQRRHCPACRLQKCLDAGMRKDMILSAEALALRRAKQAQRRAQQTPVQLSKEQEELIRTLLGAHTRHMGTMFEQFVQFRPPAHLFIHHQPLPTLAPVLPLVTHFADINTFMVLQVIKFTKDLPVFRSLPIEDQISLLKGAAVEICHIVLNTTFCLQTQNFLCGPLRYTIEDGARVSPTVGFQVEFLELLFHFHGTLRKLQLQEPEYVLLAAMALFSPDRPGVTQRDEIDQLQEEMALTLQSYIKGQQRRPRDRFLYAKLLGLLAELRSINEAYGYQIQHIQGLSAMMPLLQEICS
Outline: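 Cell line: HepG2 double-stable for hCAR and CYP2B6-2.2kb reporter. Agonist: CITCO, 50 nM final. Compounds: 15 concentrations, 24 h, 37 C. Detection: ONE-Glo luminescence.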

[11] = target: Nuclear receptor subfamily 1 group I member 3 (Homo sapiens) (UniProt Q14994); assay: qHTS assay to identify small molecule agonists of the constitutive androstane receptor (CAR) signaling pathway (AID 1224839);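 note: HepG2 cells stably carrying human CAR and a CYP2B6 luciferase reporter; series mostly up to about 92 µM; nearly all actives have a fitted effect of over 15% in size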
Outline: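 Cells were plated and incubated 4 hrs, then dosed with compounds at 15 concentrations. PK11195 was added to 0.75 uM final. After 24 hrs at 37 C, luciferase luminescence was measured.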

[12] = qHTS assay to identify small molecule antagonists of the estrogen related receptor signaling pathway with the pleiotropic PPARgamma coactivator (PGC) from Tox21 10K library - cell viability counter screen (AID 1224840; active = well fitted cell-killing curve with a large enough effect in the repeat runs, not every such curve was filed as active; note: nearly all actives have a fitted effect of over 40% in size)
Outline: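 Following seeding of 2,000 PGC/ERR cells/well and 6 hours' incubation, test compounds were delivered in DMSO. The plates then sat 17.5 hours at 37 C before a fluorogenic live-cell protease reagent (CellTiter-Fluor) was read after 30 min.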

[13] = qHTS assay to identify small molecule antagonists of the estrogen related receptor signaling pathway with the pleiotropic PPARgamma coactivator (PGC) from Tox21 10K library (AID 1224841; call rule not given here; note: series mostly up to about 92 µM; actives are mostly falling curves and most rising ones were filed inactive; nearly all actives have a fitted effect of over 50% in size)
Outline: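 qHTS antagonist format: PGC/ERR cells, 2k/well, compound in DMSO by pin transfer after 6 h attachment, 18 h treatment at 37 C, One-Glo luminescence read at 30 min.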

[14] = qHTS assay to identify small molecule agonists of the estrogen related receptor signaling pathway with the pleiotropic PPARgamma coactivator (PGC) from Tox21 10K library (AID 1224842); note: nearly all actives have a fitted effect of over 15% in size
Outline: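 PGC/ERR reporter cells (NTP line) were seeded 2,000 per well, rested 6 h at 37 C/5% CO2, then pin-dosed with compounds in DMSO for 18 h at 37 C; luciferase read by One-Glo luminescence after 30 min at room temperature.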

Measured: Potency

C=C[Si](OC(=C)C)(OC(=C)C)OC(=C)C
inactive: all assays above

COC(=O)c1cc(C(=O)OC)cc(S(=O)(=O)O)c1
inactive: all assays above

O=C1CCCCCCCCCCCN1
not listed: [11] | [13] | [14]
inactive: all other assays above

COc1ccc2c(c1)CCCC2=O
not listed: [7] | [14]
inactive: all other assays above

Cc1sccc1Br
inactive: all assays above

C=C(C)CS(=O)(=O)O
not listed: [12]
inactive: all other assays above

CCCc1cc(C(N)=S)ccn1
not listed: [12]
inactive: all other assays above

N=C(N)c1ccc2cc(OC(=O)c3ccc(N=C(N)N)cc3)ccc2c1
not listed: [12] | [14]
inactive: all other assays above

CO/N=C(/C(=O)N[C@@H]1C(=O)N2C(C(=O)OCOC(=O)C(C)(C)C)=C(C)CS[C@H]12)c1csc(N)n1
not listed: [12]
inactive: all other assays above

COc1cc(C(=O)N2CCCCCCC2)cc(OC)c1OC
inactive: all assays above

CCN(CC)CCOCCOC(=O)C1(c2ccccc2)CCCC1
not listed: [9] | [13] | [14]
inactive: all other assays above

CC(C)CCCC(C)N (stereo not drawn)
not listed: [12]
inactive: all other assays above

OC1CCCCC1c1ccccc1 (stereo not drawn)
not listed: [12]
inactive: all other assays above

COC(=O)CCSCCC(=O)OC
not listed: [7] | [14]
inactive: all other assays above

CCC=O
not listed: [12]
inactive: all other assays above

CC(C)(O)C(=O)c1ccccc1
not listed: [12]
inactive: all other assays above

CC(C)NCCCC1(C(N)=O)c2ccccc2-c2ccccc21
not listed: [12]
inactive: all other assays above
